IL-1B inflam inh – qHTS for Inhibitors of Inflammasome Signaling: IL-1-beta AlphaLISA Primary Screen | AID 743279, 2014 | activity change, % at 57.5 µM | THP-1 LPS/ATP IL-1B secretion, AlphaLISA, 16 h; stronger effect = lower value | actives 4.7% (n = 360,000); in the data active means activity change below about -50%; inconclusive means mostly about -30% to -49%
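Secreted IL-1B measured by AlphaLISA bead assay after 16 h compound exposure of THP-1 cells; compounds (final up to 57.5 uM) added 1 h before LPS (250 ng/mL) and ATP (1.25 mM) stimulation; lower signal means less secretion.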
TDP1 cell noCPT – qHTS for Inhibitors of human tyrosyl-DNA phosphodiesterase 1 (TDP1): qHTS in cells in absence of CPT. DT40 Tdp1-/- hTDP1 cells, no CPT, ATP luminescence, 48 h. Potency, µM (titrated, usually from 46.2 µM), inactives show at the highest dose activity change, negative = growth inhibition, hits mostly inhibitors. actives 15% (n = 420,000); further: potency means the concentration at half of the fitted maximal effect; nearly all actives have a fitted effect of over 55% in size
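Chicken DT40 Tdp1-/- cells stably complemented with human TDP1 were seeded at 400 cells/well with DMSO in place of 20 nM camptothecin. After compound pinning, cells grew at least 48 hr at 37 °C; viability read by CellTiter-Glo luminescence.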
HT1080NT lethal – qHTS for induction of synthetic lethality in tumor cells producing 2HG: qHTS for the HT-1080-NT fibrosarcoma cell line | HT-1080-NT fibrosarcoma viability, CellTiter-Glo ATP luminescence, 48 h | Potency, µM (series often up to 46.1 µM), for the others: at the highest dose activity, negative = less viability, hits mostly cytotoxic | actives 1.6% (n = 360,000) | AID 686970, 2013;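 further: NT is the 2HG producing partner of a matched IDH1 knockdown line; potency means the concentration at half of the fitted maximal effect; 0% = DMSO-treated cells and -100% = media-only wells without cells; nearly all actives have a fitted effect of over 55% in size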
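A 48-hour cytotoxicity screen used HT-1080-NT cells plated 2 hours before compound delivery. ATP-based CellTiter-Glo luminescence measured viability, normalized to DMSO and no-cell controls.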
HT1080 IDH1KD tx – qHTS for induction of synthetic lethality in tumor cells producing 2HG: qHTS for the HT-1080-IDH1KD cell line; HT-1080 IDH1 knockdown viability, ATP luminescence, 48 h; Potency, µM (doses to about 46.1 µM), for the others: at the highest dose activity, negative = toxicity, usual class: cytotoxic; actives 2% (n = 360,000);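 further: potency means the concentration at half of the fitted maximal effect; 0% = DMSO wells and -100% = cell-free medium wells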
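After a 2 h attachment period, IDH1KD HT-1080 cells took pin-transferred compound for 48 h at 37 °C; ATP-based luminescence after 10 min room-temperature reagent incubation reported viability.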
TDP1 cell CPT – qHTS for Inhibitors of human tyrosyl-DNA phosphodiesterase 1 (TDP1): qHTS in cells in presence of CPT | chicken DT40 Tdp1-/-;hTDP1 cells + 20 nM CPT, ATP luminescence, 48 h | Potency, µM (top dose mostly 46.2 µM), without a hit: at the highest dose activity change, negative = growth inhibition, most hits filed as inhibitors | actives 12% (n = 420,000) | AID 686979, 2013; further: potency means the concentration at half of the fitted maximal effect; nearly all actives have a fitted effect of over 55% in size
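Cell growth measured by CellTiter-Glo luminescence after a minimum 48 h, 37 C compound exposure with 20 nM CPT in Tdp1-knockout DT40 cells stably expressing hTDP1, seeded 400/well; qHTS titration format.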
* marks the source's active call; other numbers are inactive results; ? = inconclusive; . = no result shown; [ ] = remark or other dose. The list is not random: actives were taken first. Their share in the collection is about 19%. Unless noted, the call rests on the fitted dose curve; in most records, active means well fitted curve in the direction sought with a large enough effect; inconclusive means small, poorly fitted or top-dose-only effect, or another doubt; inactive means no such curve, though single readings can be large; an effect the other way counts as inactive or inconclusive. Unless noted, on the % scale 0 is the no-effect control and ±100 the full control effect.

SMILES | IL-1B inflam inh | TDP1 cell noCPT | HT1080NT lethal | HT1080 IDH1KD tx | TDP1 cell CPT
COC(=O)c1c(-c2cccs2)csc1NC(=O)c1ccc(OC)c(OC)c1 | . | 9.2µM* | . | . | 12µM*
O=C(Nc1cc(Cl)cc(Cl)c1)c1ccc(F)c(S(=O)(=O)NC2CCCC2)c1 | . | 18µM* | . | . | 16µM*
Oc1ccc(/C=N/Nc2ccc(Cl)nn2)cc1O | 45 | 15µM* | -16% | -6% | ?
Cc1nc2ccccn2c1C(=O)/C=C/c1ccc(F)cc1 | -108* | 21µM* | -25% | -1% | ?
COCCNC(=O)C(c1ccc(C)cc1)N(Cc1ccco1)C(=O)CCC(=O)Nc1ccccn1 (centres undefined) | -12 | -23% | 10% | 15% | 0%
CC1CCN(C(=O)/C=C/c2ccc(C(C)(C)C)cc2)CC1 | -14 | 21µM* | 7% | 1% | ?
O=C(c1ccc([N+](=O)[O-])c(CS(=O)(=O)c2ccc(Cl)cc2)c1)N1CCCCC1 | 4 | ? | 4% | 4% | -3%
CSc1ccc(C2C(C#N)=C(N)Oc3c2ccc(=O)c2c(C)oc(C)c32)cc1 (centres undefined) | -8 | 16µM* | ? | ? | 18µM*
CC1CCCN(CCCNC(=O)Cn2ncc3c([nH]c4ccccc43)c2=O)C1 (centres undefined) | . | -21% | . | . | 12%
COc1ccc(/C=N/NC(=O)CCn2nc(C)cc2C)cc1O | 17 | 8% | 2% | 0% | 0%
COCCN(C(=O)c1csnn1)C(C(=O)NC1CCCC1)c1ccccc1F (centres undefined) | 8 | -16% | -1% | 4% | -1%
C[C@@]12CC(=O)C3=C(CCCC3=O)N1CCc1ccccc12 | . | -2%[9.04 µM] | . | . | -4%[9.04 µM]
Cc1ccc(-c2nc3c(C)cc(Br)cn3c2Cc2cccc(F)c2)cc1 | 0 | ? | 16% | 10% | ?
CCOc1cc(C)nc(NCCc2ccc(OC)c(OC)c2)n1 | -57* | 20µM* | 0% | -1% | ?
Cc1ccccc1NC(=O)CSc1ccc(-c2cccs2)nn1 | . | 23µM* | . | . | ?
CC(C)Cn1c(N)c(C(=O)COC(=O)c2ccc([N+](=O)[O-])o2)c(=O)n(C)c1=O | -18 | ? | -19% | -9% | ?
CCN(CC)CC(O)Cn1c(C)c(-c2ccccc2)c2cc([N+](=O)[O-])ccc21 (centres undefined) | -77* | 9.2µM* | 21µM* | ? | 21µM*
CCc1cccc(NC(=S)N2CCC(c3ccccc3)C2)c1 (centres undefined) | -1 | ? | -4% | 0% | ?
CCN1CCN(C(c2ccc(C(F)(F)F)cc2)c2ccc3cccnc3c2O)CC1 (centres undefined) | -74* | 16µM* | ? | ? | ?
Cc1c2cnn(CC(=O)N3CCN(c4ccc(F)cc4)CC3)c(=O)c2c(C)n1Cc1ccccc1F | . | 18µM* | . | . | 21µM*
CCc1nc2ccc(C(=O)NC3CCN(C)CC3)cn2c1N(C)CCC(C)C | 0 | ? | 16µM* | ? | ?
Cc1noc(C)c1CSCC(=O)Nc1nc2ccc(S(C)(=O)=O)cc2s1 | 18 | -18% | 3% | -6% | ?
Cc1ccc(C)c(NC(=O)CN(C)C(=O)c2ccccc2OCc2ccc(Cl)cc2)c1 | -68* | ? | ? | -21% | 23µM*
CC(Cc1ccsc1)NC(=O)CCc1nnc(COc2ccccc2)o1 (centres undefined) | 14 | 7% | 9% | 9% | 2%
O=C(Nc1nc(OCC(F)(F)F)cnc1/C=C\c1ccccc1)c1ccsc1 | -5 | ? | 1% | 0% | 23µM*
CC(C)COc1ccc(C(=O)N(Cc2ccc(N(C)C)cc2)Cc2ccco2)cc1 | . | 15µM* | . | . | 18µM*
COc1ccc(OCC(=O)Nc2ccccc2-c2ccccc2)cc1 | 21 | ? | -23% | ? | ?

Screening results deposited in PubChem by National Center for Advancing Translational Sciences (NCATS).
